# According to PubChem BioAssay (NCI):
# This is part of a sample that, as a whole, favours compounds with a hit. Of some 79,000 tested, about 15% had one in any assay. Values without a mark were called inactive. The source made the active and inactive calls. Rule as the data show it: active = growth inhibition above about 70%; inactive = the rest.
# Assay: NCI Yeast Anticancer Drug Screen. Data for the mlh1 rad18 strain (AID 175)
# Conditions: S. cerevisiae mlh1 rad18 strain growth inhibition; at 50.0 µM (retest, dose inferred, filed as 5.0); hits give high values
# In short: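 Vehicle-treated cultures served as the reference for growth inhibition in a yeast strain carrying DNA damage repair alterations exposed to each compound.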
row,Structure (SMILES),growth inhibition
1,O=CC=C(c1ccccc1)c1ccccc1,90% (active)
2,FC(F)(F)c1nc2nc(Cl)c(Cl)nc2n1CCCN1CCOCC1,57%
3,BrCC[P+](c1ccccc1)(c1ccccc1)c1ccccc1,96% (active)
4,N#CSc1ccc(S(N)(=O)=O)cc1,98% (active)
5,O=[N+]([O-])c1ccc2nc3ccccc3cc2c1,90% (active)
6,O=C(NC(Nc1ccc(F)c(Cl)c1)(C(F)(F)F)C(F)(F)F)C(C(F)(F)F)C(F)(F)F,90% (active)
7,O=C(/C=C\c1ccc(Cl)cc1Cl)c1cccs1,88% (active)
8,NC(=NCc1ccccc1)N/N=C\c1ccnc2ccccc12,-21%
9,CCCCN(CCCC)CCSc1ccc(Cl)cc1,80% (active)
10,COc1cc(C2C3=C(COC3=O)Oc3cc4c(cc32)OCO4)ccc1O (stereo not given),45%
11,C#CCCCc1ccccc1,70% (active)
12,CCc1ccc(NS(=O)(=O)c2ccccc2)c([N+](=O)[O-])c1,61%
13,COC(=O)c1ccc(CCC2=CC(=O)C(Br)=CC2=O)cc1,99% (active)
14,NNC(=O)CCc1ccc2ccc3ccccc3c2c1,22%
15,Cn1c2ccccc2c(=O)c2cc(NC(=O)CCCCC(=O)Nc3ccc4c(c3)c(=O)c3ccccc3n4C)ccc21,9%
16,CC(CC(C)(C)[N+](C)(C)C)[N+](C)(C)C (stereo not given),97% (active)
17,CC1CCN(CCC(=O)c2ccc(Cl)cc2)CC1,52%
18,CCCCCCCCCCCCCCC(C(=O)[O-])[n+]1ccccc1 (stereo not given),51%

row,Structure (SMILES),growth inhibition
1,CNC1C(OC2C(OC3C(O)C(O)C(N=C(N)N)C(O)C3N=C(N)N)OC(C)C2(O)CO)OC(CO)C(O)C1O (stereo not given),7%
2,O=[N+]([O-])c1cccc2nc3ccccc3c(NCCCN3CCOCC3)c12,98% (active)
3,C=CC(C)(O)CCC1C(=C)C(O)CC2C(C)(C)CCCC12C (stereo not given),45%
4,CN1c2ccc(Cl)cc2C(=O)NC1c1ccc([N+](=O)[O-])s1 (stereo not given),98% (active)
5,[O-][n+]1c2ccc(O)cc2nc2ccc(Br)cc21,93% (active)
6,O=C1c2ccccc2-c2nc3ccccc3nc21,99% (active)
7,CCCCN1C(=O)N(c2ccc(OCC)cc2)C2N(CCCC)C1C(C)(C)C2(C)C (stereo not given),84% (active)
8,CO[C@H]1C[C@](C)(O)Cc2cc3c(c(O)c21)C(=O)c1c(O)cc2c(c1C3=O)O[C@@H]1O[C@@]2(C)[C@H](O)[C@@H](N(C)C)[C@@H]1O,0%
9,COc1cc2c(cc1[N+](=O)[O-])C(=O)C(Br)(Br)CCC2,99% (active)
10,O=C1OC(CCl)CN1/N=C/c1ccc([N+](=O)[O-])o1 (stereo not given),92% (active)
11,CN(C)CCOc1ccc2c(c1)C/C(=C/c1ncc([N+](=O)[O-])n1C)C2=O,82% (active)
12,CCCCCCCCCCCCCCCCCCN(C)CC(COP(=O)([O-])OCC[N+](C)(C)C)OC (stereo not given),98% (active)
13,O=[N+]([O-])C(=C(Sc1ccccc1)Sc1ccccc1)C(Cl)=C(Cl)Cl,71% (active)
14,C(=C\c1ccccc1)/COc1ccccc1C(N1CCOCC1)n1nc2ccccc2n1 (stereo not given),99% (active)
15,O=C1C(Nc2ccccc2)=C(Oc2ccccc2)C(=O)c2ccccc21,30%
16,CCN(CC)CCN1C(=O)c2cccc3cc(OC)cc(c23)C1=O,36%
17,CN(C)Cc1cc(N=Nc2ccc(Cl)cc2)cc(CN(C)C)c1O,96% (active)

# Same assay, conditions: S. cerevisiae mlh1 rad18 strain growth inhibition; at 50.0 µM; hits give high values
row,Structure (SMILES),growth inhibition
1,O=CC=C(c1ccccc1)c1ccccc1,28.4%
2,FC(F)(F)c1nc2nc(Cl)c(Cl)nc2n1CCCN1CCOCC1,64.7%
3,BrCC[P+](c1ccccc1)(c1ccccc1)c1ccccc1,83.6% (active)
4,N#CSc1ccc(S(N)(=O)=O)cc1,59.1%
5,O=[N+]([O-])c1ccc2nc3ccccc3cc2c1,89.1% (active)
6,O=C(NC(Nc1ccc(F)c(Cl)c1)(C(F)(F)F)C(F)(F)F)C(C(F)(F)F)C(F)(F)F,93.4% (active)
7,O=C(/C=C\c1ccc(Cl)cc1Cl)c1cccs1,1.1%
8,NC(=NCc1ccccc1)N/N=C\c1ccnc2ccccc12,44.4%
9,CCCCN(CCCC)CCSc1ccc(Cl)cc1,88.2% (active)
10,COc1cc(C2C3=C(COC3=O)Oc3cc4c(cc32)OCO4)ccc1O (stereo not given),78% (active)
11,C#CCCCc1ccccc1,26.7%
12,CCc1ccc(NS(=O)(=O)c2ccccc2)c([N+](=O)[O-])c1,78% (active)
13,COC(=O)c1ccc(CCC2=CC(=O)C(Br)=CC2=O)cc1,91.8% (active)
14,NNC(=O)CCc1ccc2ccc3ccccc3c2c1,71.3% (active)
15,Cn1c2ccccc2c(=O)c2cc(NC(=O)CCCCC(=O)Nc3ccc4c(c3)c(=O)c3ccccc3n4C)ccc21,62.8%
16,CC(CC(C)(C)[N+](C)(C)C)[N+](C)(C)C (stereo not given),94.3% (active)
17,CC1CCN(CCC(=O)c2ccc(Cl)cc2)CC1,58.1%
18,CCCCCCCCCCCCCCC(C(=O)[O-])[n+]1ccccc1 (stereo not given),98% (active)

row,Structure (SMILES),growth inhibition
1,CNC1C(OC2C(OC3C(O)C(O)C(N=C(N)N)C(O)C3N=C(N)N)OC(C)C2(O)CO)OC(CO)C(O)C1O (stereo not given),93.1% (active)
2,O=[N+]([O-])c1cccc2nc3ccccc3c(NCCCN3CCOCC3)c12,98.2% (active)
3,C=CC(C)(O)CCC1C(=C)C(O)CC2C(C)(C)CCCC12C (stereo not given),63.9%
4,CN1c2ccc(Cl)cc2C(=O)NC1c1ccc([N+](=O)[O-])s1 (stereo not given),92.8% (active)
5,[O-][n+]1c2ccc(O)cc2nc2ccc(Br)cc21,92.2% (active)
6,O=C1c2ccccc2-c2nc3ccccc3nc21,66.7%
7,CCCCN1C(=O)N(c2ccc(OCC)cc2)C2N(CCCC)C1C(C)(C)C2(C)C (stereo not given),54.1%
8,CO[C@H]1C[C@](C)(O)Cc2cc3c(c(O)c21)C(=O)c1c(O)cc2c(c1C3=O)O[C@@H]1O[C@@]2(C)[C@H](O)[C@@H](N(C)C)[C@@H]1O,73.2% (active)
9,COc1cc2c(cc1[N+](=O)[O-])C(=O)C(Br)(Br)CCC2,90.8% (active)
10,O=C1OC(CCl)CN1/N=C/c1ccc([N+](=O)[O-])o1 (stereo not given),87.9% (active)
11,CN(C)CCOc1ccc2c(c1)C/C(=C/c1ncc([N+](=O)[O-])n1C)C2=O,89.3% (active)
12,CCCCCCCCCCCCCCCCCCN(C)CC(COP(=O)([O-])OCC[N+](C)(C)C)OC (stereo not given),89.5% (active)
13,O=[N+]([O-])C(=C(Sc1ccccc1)Sc1ccccc1)C(Cl)=C(Cl)Cl,59.5%
14,C(=C\c1ccccc1)/COc1ccccc1C(N1CCOCC1)n1nc2ccccc2n1 (stereo not given),99% (active)
15,O=C1C(Nc2ccccc2)=C(Oc2ccccc2)C(=O)c2ccccc21,58.8%
16,CCN(CC)CCN1C(=O)c2cccc3cc(OC)cc(c23)C1=O,-14.2%
17,CN(C)Cc1cc(N=Nc2ccc(Cl)cc2)cc(CN(C)C)c1O,90.2% (active)
